Activity calls are given as the source filed them.
Tests used:
[1] = anti-His antibody binders, primary screen, artefact control for SMM control protein annotation, biochemical, small-molecule microarray, 635 nm fluorescence (AID 1128); conditions: anti-His Alexa647 antibody binding, higher = more signal;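 further: score merges feature fluorescence with signal-to-noise for each printed compound spot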
[2] = tested on: Human papillomavirus type 1a E7 protein (residues 1-88); assay: HPV1a E7 small-molecule binders, primary screen, biochemical, small-molecule microarray, residues 1-88, 635 nm (AID 1129); conditions: small-molecule microarray binding, fluorescence 635 nm; higher = more signal
[3] = biological target: Focal adhesion kinase 1 (Homo sapiens) (UniProt Q05397); assay: small-molecule microarray binders of FAK, primary screen, biochemical, 635/667 nm fluorescence, BSA, DTT (AID 1130); conditions: PTK2 binding, 635 nm fluorescence, higher = more signal;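 further: composite of spot emission at 667 nm and signal to noise over triplicate slides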
Focal adhesion kinase 1 (Homo sapiens), sequence (Q05397 whole entry, looked up): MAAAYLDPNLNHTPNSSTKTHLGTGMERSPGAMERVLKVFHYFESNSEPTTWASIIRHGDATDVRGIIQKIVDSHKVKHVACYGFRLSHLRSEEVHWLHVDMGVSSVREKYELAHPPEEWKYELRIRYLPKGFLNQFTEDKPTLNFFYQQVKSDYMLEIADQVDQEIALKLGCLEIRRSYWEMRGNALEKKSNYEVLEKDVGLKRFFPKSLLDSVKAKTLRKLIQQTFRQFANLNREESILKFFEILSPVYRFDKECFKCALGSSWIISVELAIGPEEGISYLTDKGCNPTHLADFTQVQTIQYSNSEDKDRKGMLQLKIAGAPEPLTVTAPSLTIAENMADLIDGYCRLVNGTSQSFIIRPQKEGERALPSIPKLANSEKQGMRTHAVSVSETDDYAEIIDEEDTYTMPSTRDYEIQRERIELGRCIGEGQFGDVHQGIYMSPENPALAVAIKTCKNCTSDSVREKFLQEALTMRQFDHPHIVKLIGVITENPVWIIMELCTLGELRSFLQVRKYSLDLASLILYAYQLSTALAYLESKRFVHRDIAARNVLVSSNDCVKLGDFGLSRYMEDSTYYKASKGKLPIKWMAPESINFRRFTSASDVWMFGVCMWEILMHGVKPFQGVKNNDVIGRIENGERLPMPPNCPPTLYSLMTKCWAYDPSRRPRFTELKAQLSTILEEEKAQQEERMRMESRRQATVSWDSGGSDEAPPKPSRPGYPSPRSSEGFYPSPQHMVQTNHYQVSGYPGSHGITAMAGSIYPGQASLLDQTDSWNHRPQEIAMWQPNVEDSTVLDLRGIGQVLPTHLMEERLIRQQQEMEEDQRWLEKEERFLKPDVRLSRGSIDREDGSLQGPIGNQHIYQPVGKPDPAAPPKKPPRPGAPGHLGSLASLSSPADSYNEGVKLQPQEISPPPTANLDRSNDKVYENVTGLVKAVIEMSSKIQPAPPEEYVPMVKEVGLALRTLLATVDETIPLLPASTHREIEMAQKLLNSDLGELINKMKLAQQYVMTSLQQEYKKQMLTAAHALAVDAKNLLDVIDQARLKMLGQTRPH

[4] = tested on: Fibrinogen (Alexa647-labelled); assay: fibrinogen binders on compound microarrays, profiling panel, artefact control for SMM control-protein annotation, biochemical, small-molecule microarray, 635/667 nm fluorescence (AID 1131); conditions: fibrinogen-A647 binding fluorescence, higher = more signal;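 further: z-score merges 667 nm fluorescence with per-spot signal-to-noise over triplicate slides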
[5] = biological target: Follistatin (Homo sapiens) (UniProt P19883); assay: follistatin binders on small-molecule microarrays, primary screen, biochemical, small-molecule microarray, 635/667 nm fluorescence (AID 1132); conditions: FST binding, 635 nm fluorescence, higher = more signal
Follistatin (Homo sapiens), sequence (P19883 whole entry, looked up): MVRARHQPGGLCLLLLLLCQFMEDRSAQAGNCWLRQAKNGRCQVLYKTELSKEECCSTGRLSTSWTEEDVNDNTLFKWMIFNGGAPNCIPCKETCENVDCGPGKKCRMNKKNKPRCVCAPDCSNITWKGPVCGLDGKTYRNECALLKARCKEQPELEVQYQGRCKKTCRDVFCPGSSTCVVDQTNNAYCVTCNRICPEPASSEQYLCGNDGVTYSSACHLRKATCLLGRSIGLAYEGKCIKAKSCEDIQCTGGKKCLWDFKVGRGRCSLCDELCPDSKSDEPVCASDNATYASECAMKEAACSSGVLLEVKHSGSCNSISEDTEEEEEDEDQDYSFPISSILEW

[6] = biological target: Fibroblast growth factor 2 (Homo sapiens) (UniProt P09038); assay: FGF2 binders on small-molecule microarrays, primary screen, biochemical, small-molecule microarray, 635/667 nm fluorescence (AID 1133); conditions: small-molecule microarray binding, FGF2, fluorescence 635/667; higher = more signal
Fibroblast growth factor 2 (Homo sapiens), sequence (P09038 whole entry, looked up): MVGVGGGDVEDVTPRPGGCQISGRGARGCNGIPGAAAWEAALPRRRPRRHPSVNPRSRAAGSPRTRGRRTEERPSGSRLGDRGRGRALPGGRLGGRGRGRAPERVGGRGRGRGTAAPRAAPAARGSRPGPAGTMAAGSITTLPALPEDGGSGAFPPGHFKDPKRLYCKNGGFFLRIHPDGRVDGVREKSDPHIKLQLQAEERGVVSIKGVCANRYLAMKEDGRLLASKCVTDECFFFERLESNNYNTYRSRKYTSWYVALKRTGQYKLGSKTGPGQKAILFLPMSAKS

[7] = mitochondrial membrane potential change in A549 cells, profiling panel, cell-based, JC-1 fluorescence, basal, 24 h, 100 nL (AID 1138); conditions: higher = more signal;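 further: A549 lung adenocarcinoma cells under basal conditions with no added stimulus; test concentration not given here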
[8] = tested on: Lefty1; assay: Lefty1 binders on small-molecule microarrays, primary screen, biochemical, small-molecule microarray, 635/667 nm fluorescence (AID 1139); conditions: small-molecule microarray binding, fluorescence 635/667; higher = more signal
[9] = tested on: wheat germ agglutinin (Triticum aestivum), Alexa647-labelled; assay: wheat germ agglutinin binders on compound microarrays, profiling panel, artefact control for SMM control-protein annotation, biochemical, small-molecule microarray, 635/667 nm fluorescence (AID 1140); conditions: WGA-A647 binding, 635 nm fluorescence, higher = more signal;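 further: score merges 667 nm feature emission with signal to noise over triplicate slides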
[10] = biological target: Luciferin 4-monooxygenase (Photinus pyralis) (UniProt P08659); assay: firefly luciferase enzyme inhibitors, primary screen, biochemical, luminescence, purified enzyme, 2006 set (AID 1141); conditions: SteadyGlo luminescence, 30 min, higher = more signal, called active from +8 up or from −8 down;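 further: cell-free assay with purified firefly luciferase at 100 ng per well in PBS; test concentration not given here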
Luciferin 4-monooxygenase (Photinus pyralis), sequence (P08659 whole entry, looked up): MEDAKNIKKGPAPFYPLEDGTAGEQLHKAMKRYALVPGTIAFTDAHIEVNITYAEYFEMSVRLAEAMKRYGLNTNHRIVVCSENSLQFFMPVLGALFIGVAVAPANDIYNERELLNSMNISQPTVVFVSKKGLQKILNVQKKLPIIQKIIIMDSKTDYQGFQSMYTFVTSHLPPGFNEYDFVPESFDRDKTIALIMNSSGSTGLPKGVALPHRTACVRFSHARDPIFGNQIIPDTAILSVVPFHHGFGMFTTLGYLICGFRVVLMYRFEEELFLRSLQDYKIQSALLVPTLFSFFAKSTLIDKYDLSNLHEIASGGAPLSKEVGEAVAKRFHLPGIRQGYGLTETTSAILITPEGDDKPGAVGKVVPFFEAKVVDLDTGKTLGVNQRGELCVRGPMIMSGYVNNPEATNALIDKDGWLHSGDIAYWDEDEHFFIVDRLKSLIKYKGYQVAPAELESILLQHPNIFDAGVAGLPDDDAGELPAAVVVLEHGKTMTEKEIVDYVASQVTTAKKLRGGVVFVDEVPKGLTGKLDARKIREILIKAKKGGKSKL

SMILES | composite z-score [1] | composite z-score [2] | composite z-score [3] | composite z-score [4] | composite z-score [5] | composite z-score [6] | z-score [7] | composite z-score [8] | composite z-score [9] | z-score [10]
CC(=O)C1=CCC(c2ccccc2)N(S(=O)(=O)c2ccc(C)cc2)C1 (stereo not given) | 1.8 | 1.19 | 0.362 | 0.757 | 0.798 | -0.194 | -1.16 | 0.176 | 1.21 | 1.6 (inactive)
CC(C)N1CC=CC23O[C@@H]4C=CCOC(=O)[C@@H]4[C@H]2C(=O)N(CCO)[C@@H]3C1=O (stereo not given in full) | 0.386 | -0.586 | -0.346 | -0.766 | -0.22 | -1.33 | -0.346 | 0.103 | -0.249 | -0.0322 (inactive)
COCCOC(=O)N1C(=O)[C@@]2(c3cc(C#CCNC(N)=O)ccc31)[C@H](C(=O)N1CCc3cc(OC)c(OC)cc3C1)[C@H]1C(=O)O[C@H](c3ccccc3)[C@H](c3ccccc3)N1[C@@H]2c1ccc(OCCO)cc1 | 0.101 | 0.158 | -0.0354 | 0.108 | 1.3 | 1.41 | -1.49 | 0.881 | 0.385 | -0.553 (inactive)
COCCOC(=O)N1C(=O)[C@@]2(c3cc(C#CCC(C(=O)OC)C(=O)OC)ccc31)[C@H](C(=O)N1CCN(c3ncccn3)CC1)[C@H]1C(=O)O[C@H](c3ccccc3)[C@H](c3ccccc3)N1[C@@H]2c1ccc(OCCO)cc1 | 1.61 | 1.19 | 0.21 | 0.993 | 1.24 | 1.2 | -1.31 | 0.733 | 0.945 | -0.59 (inactive)
C=C(COC)C(=O)CC[C@@H](OC(=O)c1cccnc1)c1ccc(CO)o1 | -0.131 | 0.0982 | -0.111 | 0.39 | 1.18 | 1.46 | 0.217 | 0.911 | -0.0265 | -2.05 (inactive)
CC(C)C(=C=CC[C@@H](O)c1ccccc1OCCO)C[C@@H](O)c1ccccn1 | -0.131 | 0.647 | 1.02 | 0.694 | 0.6 | 0.566 | 1.43 | 0.811 | 0.21 | -0.623 (inactive)
CCOC(=O)C1=CC[C@@H](c2ccccc2Cl)N(S(=O)(=O)c2ccc(C)cc2)C1 | 1.15 | 1.18 | 1.29 | 0.838 | 0.37 | 0.163 | 2.73 | -0.612 | 0.91 | 0.614 (inactive)
[N-]=[N+]=NCc1ccccc1C[C@@]1(C(=O)N2CCOCC2)N=C(c2ccc(OCCCO)cc2)O[C@@H]1c1ccccc1CN=[N+]=[N-] | 3.09 | 1.25 | 0.829 | 0.978 | 1.05 | 0.684 | 0.74 | 0.365 | 1.3 | -0.832 (inactive)
CCOC(=O)C1=C[C@@H](C(C)C)N(S(=O)(=O)c2ccc(C)cc2)[C@H]1c1ccc(C(C)C)cc1 | 0.408 | 1.15 | 1.54 | 0.915 | 1.23 | -0.067 | 2.96 | 0.752 | 0.734 | 2.41 (inactive)
N#Cc1ccc(NN2C(C(O)C3CCCCC3)C=CC3C(=O)N(c4ccccc4)C(=O)C32)cc1 (stereo not given) | 0.422 | 1.27 | 0.533 | 1.03 | 1.27 | -0.252 | -0.309 | 0.058 | 0.847 | -0.394 (inactive)
CO[C@H]1O[C@H](CO)[C@@H](OC(=O)Nc2ccc(Oc3ccccc3)cc2)[C@H](OC(=O)Nc2ccccc2)[C@H]1OC(=O)Nc1ccccc1 | 1.88 | 1.27 | 1.12 | 0.985 | 1.07 | 1.61 | -1.69 | 0.444 | 1.08 | -0.923 (inactive)
N[C@@H](Cc1ccccc1)Cn1cc(-c2ccccc2)nn1 | -0.0727 | 0.184 | -0.0983 | 0.274 | 0.219 | -0.311 | 0.805 | -0.155 | 0.441 | -1.32 (inactive)
CCN(CC)c1ccc(N2CC=CC34O[C@@H]5/C=C\CCCOC(=O)C5[C@H]3C(=O)N(C(CO)C(C)C)[C@@H]4C2=O)cc1 (stereo not given in full) | 1.02 | -1.04 | 0.409 | -1.1 | -0.45 | -0.593 | 0.8 | -0.217 | -0.615 | -0.557 (inactive)
COCCOC(=O)N1C(=O)[C@@]2(c3cc(C#CCC(C(=O)OC)C(=O)OC)ccc31)[C@H](C(=O)N1CCCCCCC1)[C@H]1C(=O)O[C@H](c3ccccc3)[C@H](c3ccccc3)N1[C@@H]2c1ccc(OCCO)cc1 | 0.887 | 1.25 | 1.97 | 0.965 | 1.49 | 1.62 | -1.49 | 1.65 | 1.6 | -0.0546 (inactive)
C=CC(=C)C1=CCO[C@@H]1[C@H]1CCCN1S(=O)(=O)c1ccccc1[N+](=O)[O-] | 0.2 | 0.25 | -0.318 | 0.802 | 0.976 | 0.174 | -0.295 | 0.767 | 0.241 | 0.0352 (inactive)
COc1ccc(CCNC(=O)[C@@H]2c3ccccc3C(=O)N(Cc3ccc(OC(F)(F)F)cc3)[C@H]2c2ccc(CO)cc2)cc1 | 1.66 | 0.901 | 0.658 | 0.0913 | 1.18 | 0.494 | 1.48 | 0.147 | 0.213 | -0.243 (inactive)
CC(C)C[C@@H]1NC(=O)[C@@H]2C[C@H](C(=O)NCCCCCC[N+](C)(C)C)[C@H](c3ccc(O)cc3)N2C1=O | 1.59 | 0.922 | 0.11 | 0.427 | 1.18 | 0.998 | -0.158 | 1.08 | 0.56 | 0.0519 (inactive)
O=C1C[C@@](C(=O)NC2CC2)(c2ccc([N+](=O)[O-])cc2)[C@@H](c2ccc(CO)cc2)N1CC12CC3CC(CC(C3)C1)C2 | 0.294 | 0.831 | 0.473 | 0.934 | 1.21 | 0.0882 | 0.0799 | 0.427 | 0.553 | 1.12 (inactive)
C=CC[C@]1(C(=O)N2CCOCC2)N=C(c2ccc(OCCCO)cc2)O[C@H]1c1ccccc1 | 1.69 | 1.22 | 0.602 | 0.866 | 0.401 | 0.12 | 0.409 | -0.781 | 1.28 | 1.25 (inactive)
O=C1N(CCS(=O)(=O)c2ccccc2)Cc2ccccc2[C@H]2OC(c3ccc(OCCCO)cc3)=N[C@@]12CCS(=O)(=O)c1ccccc1 | 2.44 | 1.21 | 0.772 | 0.561 | 1.33 | 1.31 | -1.15 | -0.0425 | 1.09 | -1.7 (inactive)
CCOc1cc(C(O)C2C=CC3C(=O)N(c4ccccc4)C(=O)C3N2Nc2ccc([N+](=O)[O-])cc2)ccc1O (stereo not given) | 0.73 | 1.06 | 0.106 | 0.0405 | 0.165 | 0.0474 | -1.52 | 0.107 | 0.14 | -0.021 (inactive)
CCCNC(=O)[C@@]1(c2ccc([N+](=O)[O-])cc2)CC(=O)N(CC23CC4CC(CC(C4)C2)C3)[C@@H]1c1ccc(CO)cc1 | 1.19 | 1.04 | 0.117 | 0.356 | 0.509 | 1.23 | 0.582 | -0.197 | -0.109 | 0.494 (inactive)
CCOC(=O)C[C@H]1[C@H](OC(=O)Cc2ccc3c(c2)OCO3)[C@@H](NC(=O)C2CCCCC2)c2cc(OCCCO)ccc2N1C(=O)Cc1ccc(OC)cc1 | 0.135 | 0.807 | 0.673 | 0.66 | 0.139 | 0.221 | 2.5 | 0.333 | 0.0679 | -1.27 (inactive)
Cc1ccc(F)cc1S(=O)(=O)N[C@@H]1CCN(Cc2ccc(-c3ccccc3)cc2)C1 | -0.0798 | 0.517 | 0.377 | -0.0516 | 0.646 | 0.424 | 0.225 | 0.292 | -0.108 | 0.715 (inactive)
CC1=C2[C@@H](CCc3ccccc3)OB(O)C[C@@H]2n2c(=O)n(-c3ccccc3)c(=O)n2C1 | 0.324 | 0.479 | 0.233 | 0.923 | 0.794 | 0.618 | 0.235 | 0.897 | 0.0099 | -0.85 (inactive)
CC(C)Cc1ccc(CN2CC[C@@H](NS(=O)(=O)c3ccccc3)C2)cc1 | 0.441 | -0.593 | -0.0553 | -1.02 | 0.797 | -0.0321 | -0.641 | 0.477 | -0.654 | 0.826 (inactive)
O=C1O[C@@H](c2ccccc2)[C@@H](c2ccccc2)N2[C@@H](c3ccc(OCCO)cc3)[C@]3(C(=O)Nc4ccccc43)[C@@H](C(=O)Nc3nc4ccccc4s3)[C@H]12 | 2.11 | 1.26 | 0.645 | 1 | 1.21 | 0.79 | -2.13 | 1.28 | 0.958 | -9.09 (active)
C[C@H]1NC(=O)[C@H](Cc2ccccc2)NC(=O)[C@@]23C(=O)N[C@@H](Cc4ccccc4)C2[C@H](C)[C@@]2(C)O[C@H]2C3/C=C/C/C=C\CNC1=O (stereo not given in full) | -0.708 | -1.27 | -0.261 | -1.75 | 0.275 | 0.0643 | 0.593 | -0.94 | -0.585 | -0.923 (inactive)
Cc1ccccc1C(O)C1C=CC2C(=O)N(C)C(=O)C2N1Nc1ccccc1 (stereo not given) | 1.23 | 1.16 | 0.175 | 1.01 | 0.459 | -0.462 | 0.0888 | -0.395 | 1.38 | 0.292 (inactive)
COCCCNC(=O)[C@@]1(C)c2ccccc2C(=O)N(Cc2cc(C(F)(F)F)cc(C(F)(F)F)c2)[C@H]1c1ccc(CO)cc1 | -0.12 | -0.203 | 0.295 | 0.207 | -0.672 | -1.5 | 0.509 | -0.191 | 0.0593 | 1.16 (inactive)

— PubChem BioAssay
